Values without a mark were called inactive. For some of these results: Measured potencies and affinities stand elsewhere. The source made the active and inactive calls. Unless noted, the rule behind the calls is not given here.

In general, inhibition refers to the relative decrease from the control value, in per cent.

Assay [1] is described as follows: antimalarial activity against Dd2 strain (AID 2302;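 active = growth inhibition above 50% at the single 2 µM test dose, taken to imply half-maximal potency below 2 µM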;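 note: 0% = DMSO untreated growth and 100% = chloroquine plus artemisinin killed control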). As to conditions: P. falciparum Dd2 in RBCs, LDH growth readout, 72 h; at 2 µM; stronger effect = higher value.
Assay [2] is described as follows: human hepatoma cell viability loss – ATP luminescence, cytotoxicity control for P. falciparum antimalarial project, primary screen (AID 2303;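 active = inhibition above 50%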;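 note: 0% = DMSO wells and 100% = digitonin-killed cells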). Particulars: HepG2 viability, 24-48 h, at 10 µM, stronger effect = higher value.
Assay [3] has as its target L-lactate dehydrogenase (Plasmodium falciparum (isolate CDC / Honduras)) (UniProt Q27743). The assay is described as follows: PfLDH activity inhibition – cell lysate, 3D7 strain, counter-screen for P. falciparum growth inhibition project (AID 2304).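 Note: 0% = vehicle and 100% = reference inhibitor.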 Particulars: P. falciparum 3D7 crude extract, LDH APAD/NBT absorbance; at 2 µM; stronger effect = higher value.
The nature of assay [4]: inhibition of 3D7 malaria parasite growth – strain 3D7 (AID 2306).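 Note: 0% = DMSO wells and 100% = chloroquine plus artemisinin control wells.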 Particulars: P. falciparum 3D7 erythrocytic growth, LDH absorbance, 72 h; at 2 µM; stronger effect = higher value.
For assay [5], the target named is Calcium-dependent protein kinase 1 (Plasmodium falciparum (isolate 3D7)) (UniProt P62344). The assay is described as follows: PfCDPK1 kinase inhibitors, biochemical, TCAMS library (AID 1159585; cut-off not given, nearly all actives have IC50 up to about 0.98 µM;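 note: inhibitors leave more ATP so luminescence rises with inhibition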). Particulars: recombinant PfCDPK1, Kinase-Glo ATP depletion luminescence. In general terms: In Kinase-Glo more light means more ATP remaining.
Chain of Calcium-dependent protein kinase 1 (Plasmodium falciparum (isolate 3D7)) (P62344 whole entry, looked up): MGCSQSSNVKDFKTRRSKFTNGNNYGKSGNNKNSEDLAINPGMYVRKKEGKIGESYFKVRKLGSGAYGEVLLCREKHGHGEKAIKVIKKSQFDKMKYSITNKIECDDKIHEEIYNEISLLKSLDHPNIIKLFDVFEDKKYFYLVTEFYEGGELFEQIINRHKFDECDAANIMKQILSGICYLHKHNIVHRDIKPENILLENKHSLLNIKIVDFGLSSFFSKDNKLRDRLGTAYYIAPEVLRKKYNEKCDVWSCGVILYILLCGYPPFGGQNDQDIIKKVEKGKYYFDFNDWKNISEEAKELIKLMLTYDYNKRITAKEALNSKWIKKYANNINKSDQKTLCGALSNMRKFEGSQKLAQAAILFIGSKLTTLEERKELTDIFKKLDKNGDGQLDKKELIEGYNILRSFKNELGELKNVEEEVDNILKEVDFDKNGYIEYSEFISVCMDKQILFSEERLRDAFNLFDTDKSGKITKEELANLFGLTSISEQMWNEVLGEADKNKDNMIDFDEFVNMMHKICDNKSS
Assay [6] addresses Plasmodium falciparum protein kinase 6 (PK6, PF3D7_1337100) (UniProt Q8IDW1). The assay can be described thus: PfPK6 kinase inhibitors, biochemical, TCAMS library (AID 1159586). As to conditions: recombinant PfPK6, Kinase-Glo ATP depletion luminescence.
For assay [7], the target named is Protein kinase 7 (PK7), Plasmodium falciparum 3D7 (PF3D7_0213400) (UniProt Q7YTF7). The assay can be described thus: inhibition of Plasmodium PK7 catalytic activity – biochemical, TCAMS antimalarial set, Kinase-Glo luminescence (AID 1159587). As to conditions: recombinant PfPK7, Kinase-Glo ATP depletion luminescence.
Chain of Protein kinase 7 (PK7), Plasmodium falciparum 3D7 (PF3D7_0213400) (Q7YTF7 1-343): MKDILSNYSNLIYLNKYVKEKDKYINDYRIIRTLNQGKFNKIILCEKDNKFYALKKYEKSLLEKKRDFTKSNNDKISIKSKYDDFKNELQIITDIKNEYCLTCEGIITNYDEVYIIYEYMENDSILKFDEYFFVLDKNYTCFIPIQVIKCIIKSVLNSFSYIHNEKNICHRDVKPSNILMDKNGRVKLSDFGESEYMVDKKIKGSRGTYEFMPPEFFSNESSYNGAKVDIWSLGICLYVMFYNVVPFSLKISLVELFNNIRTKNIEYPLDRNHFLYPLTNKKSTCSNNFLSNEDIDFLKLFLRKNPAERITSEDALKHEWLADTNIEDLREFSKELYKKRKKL
The target of assay [8] is Calcium-dependent protein kinase 4 (Plasmodium falciparum (isolate 3D7)) (UniProt Q8IBS5). The assay is described as follows: PfCDPK4 kinase inhibitors, biochemical, TCAMS library (AID 1159588; cut-off not given, nearly all actives have IC50 up to about 0.91 µM). As to conditions: recombinant PfCDPK4, Kinase-Glo ATP depletion luminescence.
Chain of Calcium-dependent protein kinase 4 (Plasmodium falciparum (isolate 3D7)) (Q8IBS5 whole entry, looked up): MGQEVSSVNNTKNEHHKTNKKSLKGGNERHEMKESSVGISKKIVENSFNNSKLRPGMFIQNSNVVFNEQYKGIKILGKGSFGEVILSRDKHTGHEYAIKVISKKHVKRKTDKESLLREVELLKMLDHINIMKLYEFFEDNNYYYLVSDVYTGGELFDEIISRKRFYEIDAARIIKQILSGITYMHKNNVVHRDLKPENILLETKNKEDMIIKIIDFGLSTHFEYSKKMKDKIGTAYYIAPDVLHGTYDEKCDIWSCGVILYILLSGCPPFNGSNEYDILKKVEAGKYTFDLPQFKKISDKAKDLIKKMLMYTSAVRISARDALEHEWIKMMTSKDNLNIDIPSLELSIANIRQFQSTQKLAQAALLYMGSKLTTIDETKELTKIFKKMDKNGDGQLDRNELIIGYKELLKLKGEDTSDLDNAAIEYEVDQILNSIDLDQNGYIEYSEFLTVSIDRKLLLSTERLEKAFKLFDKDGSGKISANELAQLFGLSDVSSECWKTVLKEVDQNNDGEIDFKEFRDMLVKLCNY

Chain of Plasmodium falciparum protein kinase 6 (PK6, PF3D7_1337100) (Q8IDW1 1-305): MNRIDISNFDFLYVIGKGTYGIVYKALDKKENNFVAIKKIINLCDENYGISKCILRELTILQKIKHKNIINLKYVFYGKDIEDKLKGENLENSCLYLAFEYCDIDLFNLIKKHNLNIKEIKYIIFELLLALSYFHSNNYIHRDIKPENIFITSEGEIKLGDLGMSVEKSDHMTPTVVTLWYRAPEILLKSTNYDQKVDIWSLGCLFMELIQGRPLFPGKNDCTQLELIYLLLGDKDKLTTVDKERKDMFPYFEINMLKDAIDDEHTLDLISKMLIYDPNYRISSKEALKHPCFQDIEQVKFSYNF
Chain of L-lactate dehydrogenase (Plasmodium falciparum (isolate CDC / Honduras)) (Q27743 whole entry, looked up): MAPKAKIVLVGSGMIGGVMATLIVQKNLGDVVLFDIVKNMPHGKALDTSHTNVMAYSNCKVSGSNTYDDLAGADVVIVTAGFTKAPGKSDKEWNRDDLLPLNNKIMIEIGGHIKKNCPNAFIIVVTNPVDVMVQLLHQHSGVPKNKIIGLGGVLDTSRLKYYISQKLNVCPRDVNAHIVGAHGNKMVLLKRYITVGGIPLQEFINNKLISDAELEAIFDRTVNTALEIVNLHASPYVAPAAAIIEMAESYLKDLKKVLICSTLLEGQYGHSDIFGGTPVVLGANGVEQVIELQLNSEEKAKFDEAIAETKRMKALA

In the case of `COc1ccc2ncc(F)c([C@@H](O)CN3CCC(NCc4cc5c(cn4)OCCO5)CC3)c2c1`, the results for the growth inhibition in assay [1] and in assay [4] were 98% (active) and 100% (active), respectively. The inhibition was -4% in assay [2] and -7% in assay [3]. The result in assay [5], in assay [6], in assay [7] and in assay [8] was inactive.
Turning to `Cc1cc(N)c2cc(NC(=O)c3cc4ccccc4s3)ccc2n1`, the growth inhibition in assay [1] was 99% (active); in assay [4], 101% (active). Besides, the inhibition was 100% (active) in assay [2] and 2% in assay [3]. In addition, the result in assay [5], in assay [6], in assay [7] and in assay [8] was inactive.
Take `O=C(N1CCN(c2cccc(C(F)(F)F)c2)CC1)C(Cl)(Cl)Cl`: the growth inhibition in assay [1] is 35%; in assay [4] it was 89% (active). The results for the inhibition in assay [2] and in assay [3] were -8% and 2%, respectively. Moreover, the result in assay [5], in assay [6], in assay [7] and in assay [8] was inactive.
With `CC(C)Oc1ccc(C=CC(=O)Nc2noc3ccccc23)cc1`, the growth inhibition in assay [1] is 95% (active); in assay [4], 96% (active). Further, the figures for the inhibition in assay [2] and in assay [3] were 2% and 4%, respectively. Also, the result in assay [5], in assay [6], in assay [7] and in assay [8] was inactive.
For the molecule `Cc1cc(N[C@@H](CC(C)C)C(=O)Nc2ccccc2)nc(NCCc2ccc(F)cc2)n1`, the growth inhibition in assay [1] was 94% (active); in assay [4] it was 101% (active). For the same molecule, the inhibition is 8% in assay [2] and 4% in assay [3]. The outcome in assay [5], in assay [6], in assay [7] and in assay [8] was inactive.
Take `CCNc1cc(C(=O)N[C@@H](Cc2ccccc2)[C@H](O)CNCCC(C)c2ccccc2)cc(N2CCCC2=O)c1` (stereo not given in full): the growth inhibition in assay [1] is 95% (active); in assay [4], 99% (active). In addition, the values for the inhibition in assay [2] and in assay [3] were 0% and 3%, respectively. Moreover, the outcome in assay [5], in assay [6], in assay [7] and in assay [8] was inactive.
On to `CC1CCN(CC[C@H]2CCCN2S(=O)(=O)c2cccc(NC(=O)Nc3ccc(C(F)(F)F)cc3)c2)CC1`, for which the growth inhibition in assay [1] was 41%; in assay [4], 100% (active). Also, the inhibition in assay [2] was 12%; in assay [3] it was 2%. The outcome in assay [5], in assay [6], in assay [7] and in assay [8] was inactive.
With `Cc1c(CNCCCNc2cc(=O)c3ccccc3[nH]2)sc(-c2ccco2)c1Br`, the values for the growth inhibition in assay [1] and in assay [4] were 39% and 93% (active), respectively. The inhibition is -4% in assay [2] and -1% in assay [3]. Also, the outcome in assay [5], in assay [6], in assay [7] and in assay [8] was inactive.
For the molecule `O=C(NCCN1CCCC1)c1cccc(-c2ccc(-c3nc4ccccc4[nH]3)s2)c1`, the growth inhibition in assay [1] is 13%; in assay [4], 96% (active). Moreover, the figures for the inhibition in assay [2] and in assay [3] were 27% and 4%, respectively. For the same molecule, the outcome in assay [5], in assay [6], in assay [7] and in assay [8] was inactive.
Turning to `CCn1ccc2c(N3CCCS3(=O)=O)cc(C(=O)N[C@@H](Cc3ccccc3)[C@H](O)CNC(C)(C)c3cccc(OC)c3)cc21`, the growth inhibition in assay [1] is 98% (active); in assay [4] it was 99% (active). For the same molecule, the figures for the inhibition in assay [2] and in assay [3] were 20% and -8%, respectively. Besides, the result in assay [5], in assay [6], in assay [7] and in assay [8] was inactive.
Regarding `N#Cc1ccc2c(c1)CCN(CCC1CCC(Nc3ncnc4ccccc34)CC1)C2` (stereo not given), the growth inhibition in assay [1] was 96% (active); in assay [4] it was 101% (active). The inhibition is 65% (active) in assay [2] and -4% in assay [3]. Further, the outcome in assay [5], in assay [6], in assay [7] and in assay [8] was inactive.
Take `O=C(Nc1ccc(OC2CCN(Cc3ccccc3)CC2)c(Cl)c1)c1ccc(F)cc1`: the growth inhibition in assay [1] is 92% (active); in assay [4], 94% (active). The figures for the inhibition in assay [2] and in assay [3] were 30% and 9%, respectively. The outcome in assay [5], in assay [6], in assay [7] and in assay [8] was inactive.
For the molecule `O=C(Nc1cccc(C(F)(F)F)c1)c1ccc(S(=O)(=O)NCC2CCN(CC3CCCCC3)CC2)cc1`, the growth inhibition is 49% in assay [1] and 100% (active) in assay [4]. The inhibition was 24% in assay [2] and -4% in assay [3]. Besides, the outcome in assay [5], in assay [6], in assay [7] and in assay [8] was inactive.
As to `COc1ccc2nc(Nc3nc(-c4ccccn4)cs3)sc2c1`, the results for the growth inhibition in assay [1] and in assay [4] were 94% (active) and 93% (active), respectively. Moreover, the inhibition is 40% in assay [2] and 4% in assay [3]. Also, the outcome in assay [5], in assay [6], in assay [7] and in assay [8] was inactive.
Regarding `Cc1cc(C)c(NC(=O)NC2CCN(CCCCCNC(=O)/C=C/c3ccc(Cl)c(Cl)c3)CC2)c(C)c1`, the figures for the growth inhibition in assay [1] and in assay [4] were 17% and 103% (active), respectively. Moreover, the figures for the inhibition in assay [2] and in assay [3] were 30% and 2%, respectively. The result in assay [5], in assay [6], in assay [7] and in assay [8] was inactive.
In the case of `O=C(Nc1ccc(Oc2ccccc2)cc1)N[C@@H](Cc1ccc(O)cc1)C(=O)NC1CCN(Cc2ccc(O)c([N+](=O)[O-])c2)C1` (stereo not given in full), the growth inhibition is -3% in assay [1] and 101% (active) in assay [4]. Moreover, the inhibition is -3% in assay [2] and 2% in assay [3]. Moreover, the result in assay [5], in assay [6], in assay [7] and in assay [8] was inactive.
On to `NC(=O)C1CCN(Cc2cccc(-c3ccc(-c4nc5ccc(C(F)(F)F)cc5[nH]4)cc3)c2)CC1`, for which the growth inhibition in assay [1] is 94% (active); in assay [4] it was 100% (active). For the same molecule, the results for the inhibition in assay [2] and in assay [3] were 7% and 8%, respectively. Further, the outcome in assay [5], in assay [6], in assay [7] and in assay [8] was inactive.
As to `Cc1ccc2cc(NC(=O)c3cccc(C(=O)Nc4ccc5nc(C)ccc5c4)n3)ccc2n1`, the values for the growth inhibition in assay [1] and in assay [4] were 23% and 92% (active), respectively. Further, the values for the inhibition in assay [2] and in assay [3] were 21% and 4%, respectively. Further, the result in assay [5], in assay [6], in assay [7] and in assay [8] was inactive.
On to `CCOc1cc(C(=O)N[C@@H](Cc2ccccc2)[C@H](O)CNCc2cccc(OC)c2)cc(N2CCCCS2(=O)=O)c1`, for which the growth inhibition was 94% (active) in assay [1] and 97% (active) in assay [4]. The inhibition in assay [2] and in assay [3] was 3% in each case. Besides, the outcome in assay [5], in assay [6], in assay [7] and in assay [8] was inactive.
Regarding `CC(C)c1ccc(CN2CCC(NC(=O)c3ccc(-c4cccc(Cl)c4)s3)CC2)cc1`, the values for the growth inhibition in assay [1] and in assay [4] were 6% and 82% (active), respectively. Also, the inhibition in assay [2] is 50% (active); in assay [3] it was 3%. In addition, the outcome in assay [5], in assay [6], in assay [7] and in assay [8] was inactive.

These data come from PubChem BioAssay.
